Assay results as given in PubChem BioAssay (Tox21).
Where “and” joins values, the source holds several entries; their conditions need not be identical. Identical values can stand only once. Results filed as inconclusive are left out. More than one record can exist for a structure, and the calls need not agree. Calls of active or inactive are those of the source. Unless noted, the call rests on the fitted dose curve.

Experiments:
[1] = qHTS assay to identify small molecule antagonists of the sonic hedgehog signaling (Shh) pathway (AID 1259369); further: nearly all actives have a fitted effect of over 45% in size; further: potency means the concentration at half of the fitted maximal effect
Outline: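 3T3Gli1-Luc, conditioned-medium-stimulated, 24hr cpd, 37C/5% CO2; Gli1-driven firefly Luc luminescence after 30min RT with luciferase reagent. Cells plated 4hr before cpd.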

[2] = molecular target: Estrogen receptor beta (Homo sapiens) (UniProt Q92731); assay: qHTS assay to identify small molecule agonists of the estrogen receptor beta (ER-beta) signaling pathway (AID 1259377; active means well fitted activation curve with a large enough effect in the signal ratio in the repeat runs, not every such curve was filed as active; the % refers to the signal ratio; further: potency means the concentration at half of the fitted maximal effect)
Outline: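 ER-beta-UAS-bla HEK293T (GripTite) cells carrying a UAS-driven beta-lactamase reporter, in medium with 2% charcoal-stripped FBS, were exposed to compounds for 16 hr at 37C; LiveBLAzer B/G FRET substrate was then added and fluorescence read after 2 hours at room temperature.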

[3] = molecular target: Estrogen receptor beta (Homo sapiens) (UniProt Q92731); assay: qHTS assay to identify small molecule antagonists of the estrogen receptor beta (ER-beta) signaling pathway (AID 1259378; active means well fitted inhibition curve with a large enough effect in the signal ratio in the repeat runs, not every such curve was filed as active; the % refers to the signal ratio)
Outline: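 ER-beta-UAS-bla HEK293T (GripTite) cells in 2% charcoal-stripped FBS medium were preincubated 6 hr at 37C, dosed with compound, then stimulated with 1 nM E2 (final) for 16 hr; beta-lactamase reporter read by B/G FRET fluorescence after 2 hr substrate loading.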

[4] = qHTS assay to identify small molecule agonists of the androgen receptor (AR) signaling pathway in the presence of an antagonist - cell viability counter screen (AID 1259379; active means well fitted curve in the direction sought with a large enough effect in the repeat runs; an effect the other way counts as inactive or inconclusive; further: nearly all actives have a fitted effect of over 25% in size; further: potency means the concentration at half of the fitted maximal effect)
Outline: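 Cells: MDA-kb2 (MMTV-luc, AR and GR elements), 3,000/well, 5 hr settle. Added: nilutamide 3.0uM final, then compounds (15 conc.). Incubation: 16 hr, 37C, no CO2. Read-out: CellTiter-Fluor, 1 hr, fluorescence.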

[5] = qHTS assay to identify small molecule agonists of the estrogen receptor beta (ER-beta) signaling pathway - cell viability counter screen (AID 1259380; active means well fitted curve in the direction sought with a large enough effect in the repeat runs; an effect the other way counts as inactive or inconclusive; further: nearly all actives have a fitted effect of over 30% in size; further: potency means the concentration at half of the fitted maximal effect)
Outline: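 HEK293T ER-beta-UAS-bla; 2% CS-FBS; 6 hr pre-plate, 16 hr cpd at 37C/5% CO2; LiveBLAzer read first, then CellTiter-Glo 30 min RT, luminescence.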

[6] = qHTS assay to identify small molecule antagonists of the estrogen receptor beta (ER-beta) signaling pathway - cell viability counter screen (AID 1259382; active means well fitted curve in the direction sought with a large enough effect in the repeat runs; an effect the other way counts as inactive or inconclusive; further: nearly all actives have a fitted effect of over 55% in size; further: potency means the concentration at half of the fitted maximal effect)
Outline: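 Cells: ER-beta-UAS-bla HEK293T, 2,000/well, 2% CS-FBS, 6 hr settle. Cpd + E2 (1nM final), 16 hr, 37C/5% CO2. Bla FRET substrate 2 hr RT, then CellTiter-Glo 30 min RT, luminescence.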

[7] = qHTS assay to identify small molecule agonists or antagonists of the thyroid stimulating hormone receptor (TSHR) signaling pathway - wild type cell line counter screen (AID 1259384)
Outline: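 Wild-type HEK293 cells were plated 18 h at 37 C/5% CO2, pin-dosed with compound plus Ro20-1724 medium, held 30 min at room temperature, then given cAMP-d2 and anti-cAMP-cryptate; fluorescence was read after 1 h. Fifteen concentrations, triplicate.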

[8] = molecular target: Thyrotropin receptor (Homo sapiens) (UniProt P16473); assay: qHTS assay to identify small molecule antagonists of the thyroid stimulating hormone receptor (TSHR) signaling pathway (AID 1259385); further: nearly all actives have a fitted effect of over 20% in size
Outline: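 TSHR-HEK293 cells were plated and held 18 h at 37C/5% CO2, then given compound plus Ro20-1724 and stimulated with TSH at 1.5 ng/mL final. After 30 min at room temperature, cAMP was detected with cAMP-d2/anti-cAMP-cryptate (1 h) by fluorescence.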

[9] = molecular target: Estrogen receptor (Homo sapiens) (UniProt P03372); assay: qHTS assay to identify small molecule agonists of the estrogen receptor alpha (ER-alpha) signaling pathway in the presence of an antagonist (AID 1259383); further: nearly all actives have a fitted effect of over 15% in size; further: potency means the concentration at half of the fitted maximal effect; on activation: top concentration of the series differs between compounds
Outline: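 VM7Luc4E2, endog. ER-alpha + 4×ERE-luc; charcoal-stripped FBS, phenol red-free, 5 d; 24hr plating; +10.0nM ICI-182,780 (final); cpds 15 conc, 22hr, 37C/5% CO2; ONE-Glo luminescence.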

[10] = molecular target: Androgen receptor (Homo sapiens) (UniProt P10275); assay: qHTS assay to identify small molecule agonists of the androgen receptor (AR) signaling pathway in the presence of an antagonist (AID 1259381); further: nearly all actives have a fitted effect of over 15% in size
Outline: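 MDA-kb2 cells, 3,000/well, rested 5hr at 37C/0% CO2 → nilutamide 3.0uM final or buffer → compounds, 15 conc. → 16hr at 37C → ONE-Glo, 30min RT → luminescence.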

Measured: Potency

Estrogen receptor beta (Homo sapiens), sequence (Q92731 whole entry, looked up): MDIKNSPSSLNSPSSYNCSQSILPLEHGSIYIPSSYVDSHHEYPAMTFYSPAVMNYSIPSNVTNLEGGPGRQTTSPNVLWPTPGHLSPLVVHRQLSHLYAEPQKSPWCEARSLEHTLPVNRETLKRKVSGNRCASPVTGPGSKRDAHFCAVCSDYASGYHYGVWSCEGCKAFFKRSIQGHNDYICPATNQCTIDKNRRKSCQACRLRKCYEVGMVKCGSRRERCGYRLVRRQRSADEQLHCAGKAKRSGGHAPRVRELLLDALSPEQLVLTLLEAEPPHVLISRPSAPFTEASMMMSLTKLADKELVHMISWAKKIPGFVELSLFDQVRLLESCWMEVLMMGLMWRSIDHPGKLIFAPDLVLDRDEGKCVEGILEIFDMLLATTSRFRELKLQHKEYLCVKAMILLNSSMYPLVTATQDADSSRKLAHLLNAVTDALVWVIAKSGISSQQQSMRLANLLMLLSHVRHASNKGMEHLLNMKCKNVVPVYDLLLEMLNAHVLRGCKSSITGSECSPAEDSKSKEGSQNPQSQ
Thyrotropin receptor (Homo sapiens), sequence (P16473 whole entry, looked up): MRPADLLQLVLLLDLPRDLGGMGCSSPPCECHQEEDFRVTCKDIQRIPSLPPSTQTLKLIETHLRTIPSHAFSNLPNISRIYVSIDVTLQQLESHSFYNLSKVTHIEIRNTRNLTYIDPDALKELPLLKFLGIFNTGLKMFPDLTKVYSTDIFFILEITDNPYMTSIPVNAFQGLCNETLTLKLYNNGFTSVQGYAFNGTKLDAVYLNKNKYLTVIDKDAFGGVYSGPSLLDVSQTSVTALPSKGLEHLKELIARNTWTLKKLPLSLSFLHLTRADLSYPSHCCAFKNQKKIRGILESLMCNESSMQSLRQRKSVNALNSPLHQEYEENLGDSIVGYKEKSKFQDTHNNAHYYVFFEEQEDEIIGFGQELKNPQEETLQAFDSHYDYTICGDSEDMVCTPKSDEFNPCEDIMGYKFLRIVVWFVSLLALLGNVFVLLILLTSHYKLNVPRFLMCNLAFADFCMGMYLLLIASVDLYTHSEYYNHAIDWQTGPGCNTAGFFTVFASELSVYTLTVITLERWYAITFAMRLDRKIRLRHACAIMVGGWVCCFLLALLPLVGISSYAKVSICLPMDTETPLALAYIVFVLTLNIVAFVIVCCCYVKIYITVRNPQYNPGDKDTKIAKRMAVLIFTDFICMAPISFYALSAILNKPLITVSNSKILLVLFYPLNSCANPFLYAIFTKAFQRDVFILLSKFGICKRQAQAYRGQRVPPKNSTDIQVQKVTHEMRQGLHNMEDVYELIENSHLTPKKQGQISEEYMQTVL
Estrogen receptor (Homo sapiens), sequence (P03372 whole entry, looked up): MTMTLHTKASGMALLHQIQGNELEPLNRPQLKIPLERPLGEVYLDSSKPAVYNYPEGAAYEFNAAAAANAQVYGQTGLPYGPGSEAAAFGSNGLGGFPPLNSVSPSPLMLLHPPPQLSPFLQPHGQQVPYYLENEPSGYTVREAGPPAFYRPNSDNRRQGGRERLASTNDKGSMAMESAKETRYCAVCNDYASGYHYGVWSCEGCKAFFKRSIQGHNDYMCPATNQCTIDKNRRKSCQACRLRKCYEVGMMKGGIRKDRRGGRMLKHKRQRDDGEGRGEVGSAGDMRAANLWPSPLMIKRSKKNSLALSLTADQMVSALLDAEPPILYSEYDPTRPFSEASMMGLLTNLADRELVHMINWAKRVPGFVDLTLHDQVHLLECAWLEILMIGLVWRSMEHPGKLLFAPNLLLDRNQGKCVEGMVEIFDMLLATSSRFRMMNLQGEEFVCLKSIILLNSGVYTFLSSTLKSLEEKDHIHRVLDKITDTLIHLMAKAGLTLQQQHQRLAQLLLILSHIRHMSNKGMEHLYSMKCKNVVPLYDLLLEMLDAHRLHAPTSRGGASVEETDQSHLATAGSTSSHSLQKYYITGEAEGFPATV
Androgen receptor (Homo sapiens), sequence (P10275 whole entry, looked up): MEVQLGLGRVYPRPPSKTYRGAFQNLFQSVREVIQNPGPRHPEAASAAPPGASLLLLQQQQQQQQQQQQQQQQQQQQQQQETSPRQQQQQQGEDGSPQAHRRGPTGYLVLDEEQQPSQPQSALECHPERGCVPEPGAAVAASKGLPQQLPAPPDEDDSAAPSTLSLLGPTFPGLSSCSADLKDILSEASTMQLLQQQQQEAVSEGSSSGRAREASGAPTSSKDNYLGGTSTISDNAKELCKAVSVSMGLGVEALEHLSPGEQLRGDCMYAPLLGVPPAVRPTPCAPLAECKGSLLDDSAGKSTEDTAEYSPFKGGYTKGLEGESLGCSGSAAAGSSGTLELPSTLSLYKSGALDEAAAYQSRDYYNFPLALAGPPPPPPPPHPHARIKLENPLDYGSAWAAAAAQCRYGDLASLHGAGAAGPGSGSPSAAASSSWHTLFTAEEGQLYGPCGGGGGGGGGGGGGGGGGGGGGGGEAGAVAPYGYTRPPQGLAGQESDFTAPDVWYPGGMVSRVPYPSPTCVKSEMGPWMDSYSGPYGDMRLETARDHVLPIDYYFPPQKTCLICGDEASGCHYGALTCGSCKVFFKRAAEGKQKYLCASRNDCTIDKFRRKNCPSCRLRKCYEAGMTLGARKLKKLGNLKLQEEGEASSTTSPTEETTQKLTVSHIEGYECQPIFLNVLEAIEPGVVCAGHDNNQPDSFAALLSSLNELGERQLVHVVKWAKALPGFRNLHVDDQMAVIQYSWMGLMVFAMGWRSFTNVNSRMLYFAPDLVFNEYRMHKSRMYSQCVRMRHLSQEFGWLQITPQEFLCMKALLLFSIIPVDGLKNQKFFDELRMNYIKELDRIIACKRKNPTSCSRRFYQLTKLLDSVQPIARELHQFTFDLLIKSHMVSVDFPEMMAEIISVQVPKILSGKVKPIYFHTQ

CCCCCCCCBr
not listed: [9] | [10]
inactive: all other assays above

O=C1CC(=O)NC(=O)N1
not listed: [8] | [10]
inactive: all other assays above

O=P(O)(O)CN(CP(=O)(O)O)CP(=O)(O)O
not listed: [10]
inactive: all other assays above

C=CC=O
not listed: [9] | [10]
inactive: all other assays above

CCC(C)(C#N)N=NC(C)(C#N)CC (configuration not stated)
inactive: all assays above

ClC1=C(Cl)C2(Cl)C(CBr)CC1(Cl)C2(Cl)Cl (configuration not stated)
not listed: [10]
inactive: all other assays above

ClCCCCl
not listed: [9] | [10]
inactive: all other assays above

CCN(CCO)CCO
not listed: [10]
inactive: all other assays above

OCC(Cl)CCl (configuration not stated)
inactive: [1] | [2] | [3] | [4] | [5] | [9]

O=C/C=C/c1ccco1
not listed: [7] | [8]
inactive: all other assays above

CC(=O)CN(CC(C)=O)N=O
not listed: [6] | [9] | [10]
inactive: all other assays above

CC[C@@H](CO)NC(=O)[C@@H]1C=C2c3cccc4c3c(cn4C)C[C@H]2N(C)C1
inactive: [1] | [2] | [3] | [4] | [5] | [9]

CCOC(=O)N(C)N=O
not listed: [9] | [10]
inactive: all other assays above

COc1ccccc1OC
not listed: [10]
inactive: all other assays above

S=C=S
not listed: [9] | [10]
inactive: all other assays above

Cc1ccc2cc(C)ccc2c1
inactive: [1] | [2] | [3] | [4] | [5] | [6]

C=CC1(C)OC(=O)N(c2cc(Cl)cc(Cl)c2)C1=O (configuration not stated)
active: [5] 27.1 µM and 21.7 µM
21.6 µM (active) and inactive: [1]
54.2 µM (active) and inactive: [6]
not listed: [9] | [10]
inactive: all other assays above

O=C1C2CC=CCC2C(=O)N1SC(Cl)(Cl)Cl (configuration not stated)
2.42 µM (active) and inactive: [9]
inactive and 30.1 µM (active): [5] | [6]
inactive and 2.69 µM (active): [1]
active: [2] 8.6 µM | [4] 30.1 µM
inactive: [3] | [7] | [8]

CN(C)CCc1c[nH]c2cccc(OP(=O)(O)O)c12
not listed: [7] | [8] | [10]
inactive: all other assays above

CN=CNc1ccc(C)cc1C
not listed: [10]
inactive: all other assays above

CS(=O)(=O)Cl
not listed: [10]
inactive: all other assays above

CC(C)c1ccc(O)cc1
not listed: [6] | [9] | [10]
inactive: all other assays above

CC(C)(C)C(=O)Cl
not listed: [6] | [10]
inactive: all other assays above

C=CCc1cc(OC)c2c(c1)OCO2
not listed: [6] | [9] | [10]
inactive: all other assays above

CCC(C(N)=O)N1CCCC1=O (configuration not stated)
not listed: [10]
inactive: all other assays above

C=CCCC#N
not listed: [10]
inactive: all other assays above

Cn1c(CCCC(=O)O)nc2cc(N(CCCl)CCCl)ccc21
not listed: [8] | [10]
inactive: all other assays above
